Pf growth 48h = P. falciparum growth inhibition at 48 hours (one generation). P. falciparum luciferase growth in erythrocytes, 48 h. Potency, µM (titrated, usually from 28.7 µM), for inactives: at the top dose activity change, negative = inhibition, usual class: inhibitors. actives 5.9% (n = 310,000); further: potency means the concentration at half of the fitted maximal effect; on the % scale 0 is the no-effect control and ±100 the full control effect
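A one-generation exposure of luciferase-tagged malaria parasites in RPMI 1640/Albumax erythrocyte culture, 37 C and 5% CO2. Inhibition is inferred from decreased luminescence after adding detection reagent.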
Pf growth 96h = inhibits malaria parasite growth, 96 h. actives 6.9% (n = 320,000). P. falciparum luciferase reporter growth, 96 h. Potency, µM (doses to about 28.7 µM), inactives show at the top dose activity change, negative = inhibition, actives largely listed as inhibitors; further: potency means the concentration at half of the fitted maximal effect; on the % scale 0 is the no-effect control and ±100 the full control effect
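P. falciparum expressing integrated firefly luciferase grown in erythrocytes (2% hematocrit, 0.05% parasitemia final) with compounds for 96 hours at 37 C, 5% CO2. Growth inhibition read as loss of luminescence after adding luciferase detection reagent.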
Shiga toxin inh = blocks Shiga toxin action in Vero cells; Vero cells, Shiga toxin protein synthesis inhibition reporter; inhibition, % at 38.7 µM; actives 9.2% (n = 290,000); AID 2315; in the data active means inhibition mostly above about 28%, no sharp cut-off; inactive means mostly below about 43%; further: 0% is about no effect
CHX counter = counter-screen for Shiga toxin inhibitors: cycloheximide protein synthesis inhibition; actives 12% (n = 300,000); max response, %; cell reporter, cycloheximide protein synthesis inhibition counterscreen; in the data active means max response mostly above about 13%, no sharp cut-off; inactive means mostly below about 14%; further: read at 38.3 µM for the half of the compounds with a filed dose; 0% is about no effect
FBPA Giardia inh = inhibitors of Giardia lamblia fructose-1,6-bisphosphate aldolase. Potency, µM (top dose mostly 59.6 µM), for the others: at the highest dose activity, negative = inhibition, most hits filed as inhibitors. actives 0.71% (n = 290,000). purified Giardia FBPA. AID 2451. A8B2U2; further: potency means the concentration at half of the fitted maximal effect; on the % scale 0 is the no-effect control and ±100 the full control effect; nearly all actives have a fitted effect of over 55% in size
Target sequence (A8B2U2 whole entry, looked up): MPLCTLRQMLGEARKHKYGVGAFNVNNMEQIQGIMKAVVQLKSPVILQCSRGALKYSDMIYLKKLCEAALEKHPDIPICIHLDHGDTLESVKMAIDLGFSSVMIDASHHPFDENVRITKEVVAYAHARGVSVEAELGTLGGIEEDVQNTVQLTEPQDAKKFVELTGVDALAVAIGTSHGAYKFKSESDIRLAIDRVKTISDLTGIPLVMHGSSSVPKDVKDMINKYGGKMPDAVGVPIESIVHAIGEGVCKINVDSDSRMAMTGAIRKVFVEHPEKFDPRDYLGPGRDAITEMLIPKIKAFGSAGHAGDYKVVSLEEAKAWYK
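Giardia FBPA (40 nM reagent) was preincubated 10 min at RT with compound (up to 57.5 uM final), then substrate plus GAPDH/TPI/NAD/arsenate coupling system with diaphorase/resazurin was added; resorufin fluorescence (525/598 nm) was read after 20 min.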
NS1 inh = blocks influenza NS1 protein function | Potency, µM (series often up to 46.1 µM), without a hit: at the top dose activity, positive = more growth | actives 0.4% (n = 270,000) | AID 2326; calls by dose curve; further: potency means the concentration at half of the fitted maximal effect; actives are rising curves; nearly all actives have a fitted effect of over 50% in size
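Recovery from NS1-induced slow growth read by OD600 in budding yeast switched to galactose assay medium (pH 6.0, -URA) at 1:100 dilution. Compound 23 nl per well; the matching strain lacking NS1 serves as control.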
Starred values were filed as active, the others as inactive; ? = inconclusive; nt = no result shown; [ ] = another dose, or the depositor's remark. Hits are enriched below; roughly 21% of the tested compounds scored in any of these assays. Unless noted, the call rests on the fitted dose curve; in most records, active means well fitted curve in the direction sought with a large enough effect; inconclusive means small, poorly fitted or top-dose-only effect, or another doubt; inactive means no such curve, though single readings can be large; an effect the other way counts as inactive or inconclusive.

SMILES	Pf growth 48h	Pf growth 96h	Shiga toxin inh	CHX counter	FBPA Giardia inh	NS1 inh
COC(=O)C1CCN(S(=O)(=O)CCNC(=O)c2ccc(F)cc2)CC1	-12%	-13%	nt	nt	nt	nt
Cc1ccc(C(=O)c2oc3ccccc3c2N)cc1	22%	1%	74*	20*	-3%	-7%
O=S(=O)(c1ccc(-c2csc(Nc3ccc(F)cc3)n2)cc1)N1CCCC1	17%	163%	2	-4	11%	10%
Oc1ccc(-c2cccc(-c3ccc(O)cc3)n2)cc1	15%	-10%	67*	39*	-2%	-6%
CCNc1nc(NCC)n2c(SCC(=O)Nc3ccc(Br)cc3F)nnc2n1	12µM*	?	nt	nt	nt	nt
CC1(CCc2ccccc2)NC(=S)N(c2ccc(Cl)cc2)N1 (stereo not given)	83%	49%	59*	36*	-18%	-10%
CCN(CC)c1ccc(/C=C2\C(=O)NC(=S)N(C)C2=O)o1	116%	76%	110*	45*	-9%	2%
O=C(CSCc1c(Cl)cccc1Cl)NCC1CCCO1 (stereo not given)	40%	79%	12	2	1%	-14%
COc1cccc(C(=O)OCc2ccccc2C#N)c1O	nt	-6%	36	21*	-11%	-13%
O=C(Nc1cccc(O)c1)c1ccc2c(c1)C(=O)N(Cc1ccco1)C2=O	-6%	9.3µM*	-5	-1	-5%	14%
O=[N+]([O-])c1cccc(CNC2CCCCCC2)c1	-5%	18%	-6	-4	1%	6%
Cc1nnc(SCC(=O)NC2CCCC2)n1C(C)C	19%	1%	-38	20*	nt	6%
O=C(NC(=S)NCCSc1ccccc1)c1cccnc1	53%	-25%	37*	27*	0%	-5%
COc1ccccc1-c1cc(C(=O)NCc2ccco2)no1	31%	nt	30	37*	0%	-18%
CCOc1ccccc1N1CCN(C(=O)CCCN2C(=O)c3cccc4cccc(c34)C2=O)CC1	?	9.3µM*	-7	-3	11%	-10%
NCCc1nnc(SCC(=O)c2ccc(Cl)cc2)o1	19%	24%	-13	0	0%	1%
N#Cc1nc(-c2ccco2)oc1NCc1ccco1	-3%	?	15	7	0%	-91%
CSc1nsc(SCC(=O)Nc2ccc(F)cc2F)n1	86%	23%	52*	32*	0%	-4%
Cc1cc(Oc2ccc(Cl)cc2)nc(-c2ccccn2)n1	?	?	-3	-1	5%	-69%
O=C(N[C@@H](Cc1ccccc1)C(=O)O)c1cccs1	23%	29%	18	-1	-18%	6%
COC(c1ccccc1)c1nnc(CCC(=O)NCCc2ccc(Cl)cc2)o1 (stereo not given)	28%	-22%	3	1	1%	1%
COc1ccc(/C=C/C(=O)N(C)C2CCS(=O)(=O)C2)cc1 (stereo not given)	4%	2%	nt	nt	nt	nt
CC(C)[N+](C)(C)CC(O)COc1cccc2ccccc12 (stereo not given)	6µM*	24%	nt	nt	nt	nt
O=C(NC1CCN(C(=O)Nc2cccc(F)c2)CC1)c1ccco1	-3%	3%	-3	-4	5%	5%
CCCC(=O)Nc1ccc2oc(-c3cccnc3)nc2c1	31%	nt	54*	25*	0%	-7%
SMILES	Pf growth 48h	Pf growth 96h	Shiga toxin inh	CHX counter	FBPA Giardia inh	NS1 inh
Cc1cc(=O)oc2cc(OCC(=O)N3c4ccccc4CC3C)ccc12 (stereo not given)	?	?	-3	-1	-3%	-16%
CCOC(=O)N1CCN(S(=O)(=O)c2ccc(C(=O)N(CCCN(C)C)c3nc4ccc(CC)cc4s3)cc2)CC1	6.6µM*	?	30	17*	-10%	10%
O=C(O)c1ccc(N/N=C/C2=Cc3ccccc3OC2)cc1	218%	111%	73*	41*	14%	-51%
CC1CCN(S(=O)(=O)c2cccc(C(=O)N(Cc3ccccc3)c3ccccn3)c2)CC1	4%	-15%	3	2	0%	-1%
COc1ccccc1CNC(=O)C1Cc2cc(S(=O)(=O)N3CCCCC3)ccc2N1C(C)=O (stereo not given)	-27%	?	22	-4	nt	-9%
CCNC(=O)Cc1c(OC)ccc2cc(Br)ccc12	-2%	12%	-5	-4	5%	-3%
O=c1oc(/C=C/c2ccc([N+](=O)[O-])s2)nc2ccccc12	?	0.083µM*	17	12*	0%	19%
O=C(NC1CCCCC1)C1CCC(=O)N(C2CC2)C1 (stereo not given)	-3%	-28%	-33	-3	nt	5%
CCN1CCN(/C=N/c2nc3c(s2)CCCC3)CC1	nt	-11%	-19	19*	-2%	-6%
COc1ccc(CCNC(=O)Cn2nnc(C(=O)Nc3ccc(Br)cc3)c2N)cc1OC	15%	25%	19	31*	nt	-6%
CCn1ccnc1CNC(=O)CC1C(=O)NCCN1Cc1ccc(OC)cc1OC (stereo not given)	16%	-19%	-11	0	-22%	6%
CCOC(=O)C1CCN(c2cc3c(cc2NC(=O)c2ccccc2F)n(C)c(=O)n3C)CC1	?	1%	1	0	nt	-1%
c1ccc2c3nnc4n(c-3nc2c1)CCCS4	-13%	nt	54	30*	-3%	-1%
Cc1ccc(CC(=O)CCc2ccccc2)cc1	25%	64%	nt	nt	nt	nt
CC(=O)COc1cccc2ccc(/C=C/c3ccc(Br)s3)nc12	-31%	?	36*	20	-8%	-55%
NCCCC[C@@H]1NC(=O)c2cc([N+](=O)[O-])cc(I)c2SC[C@@H](C(=O)NCC(N)=O)NC(=O)CNC1=O	4%	4%	-17	-2	-4%	26%
O=C(C1COc2ccccc2O1)N1CCc2ccccc21 (stereo not given)	54%	34%	67*	68*	-4%	-1%
Nc1c(C(=O)c2ccccc2)oc2ccc([N+](=O)[O-])cc12	-17%	187%	41*	26*	5%	-4%
O=C(/C=C/c1cccc([N+](=O)[O-])c1)NC(=S)Nc1cccc(NC(=O)c2ccccc2Cl)c1	13µM*	3%	-16	-5	3%	25%
CCOc1c(OC(C)=O)ccc(/C=C/c2ccc3cccc(OC)c3n2)c1[N+](=O)[O-]	4.7µM*	-3%	36*	40*	0%	6%
Cc1ccc(-c2nn(-c3ccccc3)cc2/C=C/C(=O)O)o1	6%	-7%	33	14*	-12%	17%
Cc1ccc(Nc2nc(-c3ccncc3)nc3ccccc23)cc1	?	?	25	-2	2%	4%
O=C(O)c1csc(-c2cccc(Cl)c2)n1	35%	39%	5	9.7*	8%	-7%

High-throughput results as filed in PubChem.
